Where “and” joins values, the source holds several entries; their conditions need not be identical. Equal values may be shown once. About 2,000 (36%) of roughly 5,500 compounds were called active. Another 18% or so got no clear call; they are omitted. Some of the results follow. Values without a mark were called inactive. No stated cut-off is given here; in the data, active means normalized growth mostly below about 0.91 (no sharp cut-off); inconclusive means no clear call, values can overlap the other calls; inactive means mostly above about 0.92.
Experiment: chemical genetic growth profiling, strain panel (AID 1159580);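 further: tested at 20 µM; growth read once vehicle control cultures reached saturation at 30 °C; 1 = growth at the plate median or of vehicle wells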
Conditions: S. cerevisiae deletion strains, growth OD

CC(C)CCCC(C)C1CCC2C3=CC[C@H]4C[C@@H](O)CC[C@]4(C)C3CC[C@@]21C (some centres not stated)
normalized growth (locus YAL021C, strain ccr4, stronger effect = lower value): 0.965 | normalized growth (locus YAL026C, strain drs2, stronger effect = lower value): 0.965 | normalized growth (locus YAL030W, strain snc1, stronger effect = lower value): 0.985 | normalized growth (locus YBL061C, strain skt5, stronger effect = lower value): 0.991 | normalized growth (locus YBR009C, strain hhf1, stronger effect = lower value): 1.02 | normalized growth (locus YBR021W, strain FUR4, stronger effect = lower value): 1.02 | normalized growth (locus YBR023C, strain chs3, stronger effect = lower value): 0.961 | normalized growth (locus YBR171W, strain sec66, stronger effect = lower value): 0.968 | normalized growth (locus YBR229C, strain ROT2, stronger effect = lower value): 1.02 | normalized growth (locus YBR231C, strain swc5, stronger effect = lower value): 0.967 | normalized growth (locus YBR279W, strain paf1, stronger effect = lower value): 0.991 | normalized growth (locus YCL011C, strain gbp2, stronger effect = lower value): 0.974 | normalized growth (locus YCL016C, strain dcc1, stronger effect = lower value): 0.979 | normalized growth (locus YCL029C, strain bik1, stronger effect = lower value): 0.994 | normalized growth (locus YCL061C, strain MRC1, stronger effect = lower value): 0.986 | normalized growth (locus YCL069W, strain vba3, stronger effect = lower value): 0.989 | normalized growth (locus YCR088W, strain abp1, stronger effect = lower value): 0.983 | normalized growth (locus YDL005C, strain med2, stronger effect = lower value): 0.997 | normalized growth (locus YDL035C, strain GPR1, stronger effect = lower value): 0.996 | normalized growth (locus YDL040C, strain nat1, stronger effect = lower value): 0.965 | normalized growth (locus YDL074C, strain BRE1, stronger effect = lower value): 0.965 | normalized growth (locus YDL101C, strain DUN1, stronger effect = lower value): 1.02 | normalized growth (locus YDL185W, strain tfp1, stronger effect = lower value): 1 | normalized growth (locus YDL192W, strain arf1, stronger effect = lower value): 0.981 | normalized growth (locus YDR001C, strain nth1, stronger effect = lower value): 0.985 | normalized growth (locus YDR069C, strain doa4, stronger effect = lower value): 0.98 | normalized growth (locus YDR101C, strain arx1, stronger effect = lower value): 0.988 | normalized growth (locus YDR137W, strain rgp1, stronger effect = lower value): 0.823 (active) | normalized growth (locus YDR150W, strain NUM1, stronger effect = lower value): 1.04 | normalized growth (locus YDR159W, strain sac3, stronger effect = lower value): 1.01 | normalized growth (locus YDR162C, strain NBP2, stronger effect = lower value): 0.958 | normalized growth (locus YDR195W, strain ref2): 1.03 | normalized growth (locus YDR297W, strain sur2, stronger effect = lower value): 0.975 | normalized growth (locus YDR318W, strain mcm21, stronger effect = lower value): 1.01 | normalized growth (locus YDR334W, strain swr1, stronger effect = lower value): 0.948 | normalized growth (locus YDR335W, strain msn5, stronger effect = lower value): 0.967 | normalized growth (locus YDR388W, stronger effect = lower value): 0.994 | normalized growth (locus YDR392W, strain spt3, stronger effect = lower value): 0.863 | normalized growth (locus YDR502C, strain sam2, stronger effect = lower value): 0.977 | normalized growth (locus YEL003W, strain gim4, stronger effect = lower value): 0.976 | normalized growth (locus YEL037C, strain rad23, stronger effect = lower value): 0.975 | normalized growth (locus YEL061C, strain CIN8 (second series), stronger effect = lower value): 0.978 | normalized growth (locus YEL061C, strain CIN8, stronger effect = lower value): 1.01 | normalized growth (locus YER015W, strain faa2, stronger effect = lower value): 0.985 | normalized growth (locus YER016W, strain bim1, stronger effect = lower value): 0.998 | normalized growth (locus YER110C, stronger effect = lower value): 0.985 | normalized growth (locus YER111C, strain swi4, stronger effect = lower value): 0.977 | normalized growth (locus YER155C, strain BEM2 (second series), stronger effect = lower value): 0.973 | normalized growth (locus YER155C, strain BEM2, stronger effect = lower value): 1.01 | normalized growth (locus YER167W, strain BCK2, stronger effect = lower value): 1.06 | normalized growth (locus YFR010W, strain ubp6, stronger effect = lower value): 0.983 | normalized growth (locus YGL078C, strain dbp3, stronger effect = lower value): 0.982 | normalized growth (locus YGL086W, strain mad1, stronger effect = lower value): 0.996 | normalized growth (locus YGL167C, strain pmr1, stronger effect = lower value): 0.98 | normalized growth (locus YGL173C, strain kem1, stronger effect = lower value): 0.968 | normalized growth (locus YGL227W, strain vid30, stronger effect = lower value): 0.991 | normalized growth (locus YGL240W, strain doc1, stronger effect = lower value): 0.984 | normalized growth (locus YGL248W, strain PDE1, stronger effect = lower value): 1.03 | normalized growth (locus YGL253W, strain hxk2, stronger effect = lower value): 0.909 (active) | normalized growth (locus YGR135W, strain pre9, stronger effect = lower value): 0.982 | normalized growth (locus YGR252W, strain gcn5, stronger effect = lower value): 0.944 | normalized growth (locus YHR013C, strain ard1, stronger effect = lower value): 0.957 | normalized growth (locus YHR027C, strain rpn1, stronger effect = lower value): 0.973 | normalized growth (locus YHR030C, strain SLT2, stronger effect = lower value): 1.01 and 0.993 | normalized growth (locus YHR079C, strain IRE1 (second series), stronger effect = lower value): 1 | normalized growth (locus YHR079C, strain IRE1, stronger effect = lower value): 1.02 | normalized growth (locus YHR094C, strain hxt1, stronger effect = lower value): 0.988 | normalized growth (locus YHR129C, strain ARP1, stronger effect = lower value): 1.01 | normalized growth (locus YHR142W, strain chs7, stronger effect = lower value): 0.886 | normalized growth (locus YHR200W, strain rpn10, stronger effect = lower value): 1.01 | normalized growth (locus YIL066C, strain RNR3, stronger effect = lower value): 1.03 | normalized growth (locus YIL073C, strain SPO22, stronger effect = lower value): 1.05 | normalized growth (locus YIL125W, strain kgd1, stronger effect = lower value): 0.999 | normalized growth (locus YIR030C, strain dcg1, stronger effect = lower value): 0.994 | normalized growth (locus YJL092W, strain hpr5, stronger effect = lower value): 0.976 | normalized growth (locus YJL095W, strain BCK1 (second series), stronger effect = lower value): 0.991 | normalized growth (locus YJL095W, strain BCK1, stronger effect = lower value): 0.946 and 1 | normalized growth (locus YJL115W, strain asf1, stronger effect = lower value): 0.966 | normalized growth (locus YJL129C, strain trk1, stronger effect = lower value): 0.905 | normalized growth (locus YJL134W, strain LCB3, stronger effect = lower value): 0.989 | normalized growth (locus YJL154C, strain vps35, stronger effect = lower value): 0.995 | normalized growth (locus YJL164C, strain tpk1, stronger effect = lower value): 0.956 | normalized growth (locus YJL166W, strain qcr8, stronger effect = lower value): 0.971 | normalized growth (locus YJL168C, strain set2, stronger effect = lower value): 0.995 | normalized growth (locus YJL187C, strain SWE1 (second series), stronger effect = lower value): 0.994 | normalized growth (locus YJL187C, strain SWE1, stronger effect = lower value): 0.985 | normalized growth (locus YJR043C, strain POL32, stronger effect = lower value): 1.05

— PubChem BioAssay AID1159580 (chemical genetic matrix, 2015)
